The source of these data is PubChem BioAssay AID868 (SRMLSC, 2007).

Molecules are shown by their SMILES. About 3,500 (1.8%) of roughly 190,000 compounds were called active. The entries come from a sample that favours actives as a whole. Values without a mark were called inactive.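 The calls were made as follows: active = inhibition above a set limit, 3 SD over mean compound inhibition (cut at about 8.4% in these data); inactive = the rest.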

The nature of this experiment: inhibitors of the yeast RAM network, primary screen, dse1pr::URA3 reporter, 5-FOA selection (AID 868).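 Also: 0% = DMSO-only wells with no growth and 100% = 10 µM 1-NA-PP1 full growth; inhibition rescues growth on 5-FOA so higher OD means more RAM inhibition.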 The settings on record: S. cerevisiae dse1pr::URA3 reporter, 5-FOA growth OD615, 2 d; at 50 µM; active compounds read high; analog-sensitive cbk1-as2 kinase mutant strain.
Turning to `CC(=O)Nc1ccc(S(=O)(=O)Nc2ccc(-c3ccc4nnc(C)n4n3)cc2)cc1`, the inhibition was 1.24%. In the case of `COC(=O)C1=C(C(=O)OC)C(c2cc([N+](=O)[O-])ccc2O)c2sc(=O)[nH]c2S1` (stereo not drawn), the inhibition was -0.84%.

As to `COCCN(CC(=O)Nc1ccccc1C)S(=O)(=O)c1ccc(S(=O)(=O)N2CCCC2)cc1`, the inhibition was 9.62% (active).

With `CCSc1nnc(-c2cc3c(s2)-c2ccccc2CC3)o1`, the inhibition was 2.39%. For the compound `Cc1ccc(SCC(=O)c2sc(-c3ccccc3)nc2C)cc1`, the inhibition was 2.13%. Turning to `Fc1ccc(-c2nnc(CSc3nnc(-c4ccc5c(c4)OCO5)o3)o2)cc1`, the inhibition is 3.54%. To `COC(=O)[C@H](Cc1ccccc1)NC(=O)[C@@H]1C[C@H]1[C@@H](NC(=O)OCc1ccccc1)c1ccccc1` belongs 1.21%; to `O=C(CCCN1C(=O)/C(=C/c2ccccc2)SC1=S)Nc1ccc(O)cc1`, 0.63%. Regarding `CS(=O)(=O)N1CCc2cc(C(=O)Nc3ccccc3)ccc21`, the inhibition was 3.82%. In the case of `COc1cccc(-n2c(=S)sc3c(=O)n(-c4ccccc4OC)c(SCC4OCCO4)nc32)c1` it was 7.01%; in that of `O=C(NCCCN1CCOCC1)c1ccccc1NS(=O)(=O)c1ccc(Br)cc1`, 1.86%. On to `Cc1ccc(SCC(=O)c2cc(C)c(OC(=S)N(C)C)c(C)c2)cc1`, for which the inhibition was 9.5% (active).

For `Cc1ccc(-c2csc3nnc(SCC(=O)NCc4ccco4)n23)cc1`, the inhibition was 0.13%. Consider `CSc1ccccc1-c1nnc(-c2ccc(Cl)cc2)o1`, for which the inhibition was 15.5% (active). As for `O=C(NCc1ccccc1)C1=C[C@H](C2CC2)C[C@H](OCc2ccc(CO)cc2)O1`, the inhibition is -0.5%. On to `CN(C)c1ccc(C(=S)N2CCN(C(=S)Nc3ccc(Cl)cc3)CC2)cc1`, for which the inhibition was 4%. With `COc1cccc2cc(/C(C)=N/NC(=O)c3ccco3)oc12`, the inhibition was 1.11%.

`O=C(c1nnc(-c2ccc(Cl)cc2)o1)C1CCCC1`: the inhibition was 2.68%.

Turning to `CC(=O)NC1(c2ccc(F)cc2)CCN(C(=O)c2c(F)cccc2F)CC1`, the inhibition was -0.25%.

In the case of `O=C1c2ccccc2C(=O)N1CCCc1nc(-c2ccccc2)no1`, the inhibition is 3.93%. Turning to `CC(C)CNC(=O)COC(=O)c1ccccc1OCC(=O)Nc1ccc(Br)cc1`, the inhibition was 1.56%. In the case of `CN(C)CCOc1cccc(Br)c1`, the inhibition is 1.41%. As to `O=C(COC(=O)CCCNC(=O)c1ccc(Cl)cc1)Nc1cc(Cl)ccc1Cl`, the inhibition is 14.2% (active). As to `CC1=C(C)CC(C(=O)NC(C)CCc2ccccc2)C(C(=O)O)C1` (stereo not drawn), the inhibition was 0.85%.

`O=C(CSc1nc(O)c(Cc2ccccc2)c(=O)[nH]1)Nc1nc2c(s1)CCCC2`: the inhibition was 2.38%.

Turning to `NS(=O)(=O)c1ccc(NC(=S)NC(=O)c2cccnc2)cc1`, the inhibition is 0.14%. On to `O=C(c1cccs1)n1nc(NCc2ccccc2)nc1NCc1ccccc1`, for which the inhibition is 11.2% (active). Regarding `COc1ccccc1C1CC(=O)n2c(nc(-c3ccccc3)c2-c2ccccc2)S1` (stereo not drawn), the inhibition is 8.41% (active). Turning to `COc1ccc(S(=O)(=O)Nc2cccnc2)c(Cl)c1Cl`, the inhibition was 2.49%. On to `COc1ccc(-c2nc3cc([N+](=O)[O-])ccc3o2)cc1OC`, for which the inhibition was 1.49%.

Consider `CCOCC(=O)Nc1sc2c(c1C(=O)OCC)CCCC2`, for which the inhibition was 2.1%. With `O=C(Cc1coc2ccc3ccccc3c12)NCc1cccs1`, the inhibition was 1.23%. With `COc1cc(/C=C/C(=O)OCC(=O)Nc2cccc(Oc3ccccc3)c2)ccc1O`, the inhibition was 7.29%. With `O=C(NN1C(=O)C2C3C=CC(O3)C2C1=O)c1ccncc1` (stereo not drawn), the inhibition is 2.74%. Consider `C=CCN(CC=C)C(=O)COC(=O)c1n[nH]c2ccccc12`, for which the inhibition was 2.26%. On to `O=C(COC(=O)Cn1cnc2ccccc2c1=O)NCc1ccccc1Cl`, for which the inhibition is 0%. As to `COC(=O)c1ccc(CN2CCC(CO)(Cc3ccc(OC)cc3)CC2)cc1`, the inhibition was 1.4%.

Consider `O=C(Nc1nc(-c2cccnc2)cs1)c1ccccc1F`, for which the inhibition is -0.37%. Turning to `CSc1nc2ccc(NC(=O)c3c(F)cccc3F)cc2s1`, the inhibition was 4.89%. In the case of `COc1ccc(/C=C/C(=O)Nc2ccc3c(c2)OCCO3)cc1OC`, the inhibition was 1.12%. Consider `CCc1nnc(NC(=O)c2sc3nc(C)cc(COC)c3c2N)s1`, for which the inhibition is 1.25%. For `CCC(=O)Nc1c(S(=O)(=O)c2ccccc2)c2nc3ccccc3nc2n1Cc1ccccc1`, the inhibition is 2.78%. With `CCN(CC)CCNC(=O)c1sc2ncn(CC(=O)Nc3ccc(C)c(Cl)c3)c(=O)c2c1C`, the inhibition was 0.37%. In the case of `CC1=C/C(=N\S(=O)(=O)c2ccccc2)C(C(C)C)=CC1=O`, the inhibition was 3.57%. As for `Cc1nn(-c2ccccc2)c(Cl)c1/C=C/C(=O)c1ccc(O)cc1`, the inhibition was 8.5% (active). Turning to `COc1ccc(C(=O)OCC(=O)NCC2CCCCC2)cc1S(=O)(=O)N1CCCc2ccccc21`, the inhibition was 2.15%. Take `Cc1cc2ccccc2n1CCC(=O)O`: the inhibition was -0.54%. Consider `O=C(CSc1ccc(-c2ccccc2)nn1)NCC1CCCO1` (stereo not drawn), for which the inhibition is 2.21%. For the compound `COc1ccc(/C=C/C(=O)OCC(=O)Nc2cccc(Oc3ccccc3)c2)c(OC)c1`, the inhibition is 16.7% (active). In the case of `O=S(=O)(Nc1ncccn1)c1ccc(NS(=O)(=O)c2cccc(Cl)c2Cl)cc1`, the inhibition was 1.52%. In the case of `FC(F)(F)c1cccc(Cc2noc(CN3CCC(N4CCCCC4)CC3)n2)c1` it was 0.6%.

As to `O=C(COc1cccc2ccccc12)Nc1cc(S(=O)(=O)N2CCOCC2)ccc1N1CCOCC1`, the inhibition was 3.39%.

With `CC(C)Oc1ccc(CCc2n[nH]c(=S)n2Cc2ccccc2)cc1`, the inhibition is 6.59%. As to `Cc1ccc(-c2csc(NC(=O)c3cccs3)n2)cc1`, the inhibition was 3.07%.

In the case of `CCOC(=O)c1cnc(-c2ccccc2)nc1Oc1ccc(C)cc1`, the inhibition is 6.51%. In the case of `O=C(c1ccc(F)cc1)c1cn(Cc2ccc(F)cc2)c2cc3c(cc2c1=O)OCCO3` it was 9.62% (active); in that of `Cc1noc(NS(=O)(=O)c2ccc(N/C=C/C(=O)c3ccccc3)cc2)c1C`, 11.4% (active). For the compound `CCOC(=O)C1=C(C)N=c2s/c(=C\C(=O)OC)c(=O)n2C1c1ccc(OC)cc1` (stereo not drawn), the inhibition is 2.7%. With `COC(=O)[C@@H](NC(=O)Nc1cc(Cl)ccc1C)C(C)C`, the inhibition is 1.68%.

Take `CCCCc1nc(NCc2ccccc2)c(C#N)c2c1CCCC2`: the inhibition was 8.74% (active).

For the compound `O=C(CSc1cccc[n+]1[O-])c1ccc(-c2ccccc2)cc1`, the inhibition was 0.55%.

As for `CCOC(=O)c1cnc(-n2nc(C)cc2C)nc1NNc1cc(C)nc(-c2ccccc2)n1`, the inhibition is 9.84% (active). Take `CCc1c(C)sc(NC(=O)c2ccc(Br)o2)c1C(=O)OC`: the inhibition was 9.13% (active). As for `Clc1ccc2nc(CSc3ccccc3)cn2c1`, the inhibition is 0.13%. Consider `Cc1cc(NC(=O)COC(=O)COc2ccc(Cl)cc2C)c([N+](=O)[O-])cc1C`, for which the inhibition was 10.1% (active). Turning to `COc1ccc(OC)c(-n2c(=S)[nH]c3cc(C(=O)N4CCCCC4)ccc3c2=O)c1`, the inhibition is 8.46% (active).

In the case of `O=C(/C=C/c1ccc2c(c1)OCO2)NCc1cn2cc(Cl)ccc2n1`, the inhibition is 3.64%. Take `Cc1ccc(-c2cc(C(=O)N/N=C/C=C/c3ccccc3)n[nH]2)o1`: the inhibition is 2.69%. On to `S=c1[nH]nc(CSCc2ccc(Cl)cc2Cl)n1-c1ccccc1`, for which the inhibition was 4.95%. `CCN(CC)S(=O)(=O)c1ccc2[nH]cc(C(=O)NCCc3ccccc3)c(=O)c2c1`: the inhibition was 6.86%.

Take `C=CCn1c(CNC(=O)c2ccco2)nnc1SCC(=O)c1ccc(OC)cc1`: the inhibition was -1.14%. `CCNC(=O)NC(=O)C(C)OC(=O)C1CCN(S(=O)(=O)c2ccccc2F)CC1` (stereo not drawn): the inhibition is -0.96%. `COc1ccc(CC(=O)Nc2c3c(nn2-c2cccc(Cl)c2)CS(=O)C3)cc1` (stereo not drawn): the inhibition is 2.33%.

Take `CCC(C)(C)NC(=O)CN(C(=O)CCC(=O)Nc1cc(C)ccn1)c1ccc2c(c1)OCCO2`: the inhibition was 1.5%. With `CCOc1ncccc1C(=O)OCC(=O)NC1CC1`, the inhibition is -0.99%. Consider `CNS(=O)(=O)c1ccc(NC(=O)C2CC(=O)N(c3ccc(Cl)cc3)C2)cc1` (stereo not drawn), for which the inhibition is 4.28%. To `COC(=O)c1ccc(NC(=S)Nc2cccc(C)n2)cc1` belongs 3.21%; to `CN(C)CCCO/N=C(\c1ccccc1)c1ccncc1`, 1.14%. In the case of `COc1ccc(OCc2cccc(C(=O)N3CCCC3)c2)cc1` it was -0.11%; in that of `Nc1nnc(SCC(=O)Nc2ccc3nc(SCC(=O)Nc4ccccc4)sc3c2)s1`, 9.31% (active); in that of `O=C(COc1ccc(NC(=O)c2ccccc2[N+](=O)[O-])cc1)c1ccc(F)cc1`, 6.75%. To `O=C(CSc1ccccc1)Nc1ccc(NC(=O)c2ccco2)cc1` belongs 3.77%; to `O=C(CN1C(=O)NC2(CCCCCC2)C1=O)NC1CC1`, -0.87%.

On to `O=C(COC(=O)/C(=C/c1cccs1)c1cccs1)NCc1ccccc1Cl`, for which the inhibition was 14% (active).

Consider `CC1CCN(C(=S)c2cccc(O)c2)CC1`, for which the inhibition is 0.5%. To `Cc1ccc2[nH]cc(CCNC(=O)c3ccc([N+](=O)[O-])cc3)c2c1` belongs -1.27%. Turning to `CC(C)C(=O)Nc1oc(-c2ccccc2)cc1C#N`, the inhibition was 1.62%. `Cc1ccc(NC(=O)C(=O)NCc2ccco2)c(C)c1`: the inhibition was 4.33%. With `CCOC(=O)Cc1csc(SCC(=O)NC(C)C23CC4CC(CC(C4)C2)C3)n1` (stereo not drawn), the inhibition was 0.91%. For the compound `CN(CC(=O)Nc1ccc(S(=O)(=O)N2CCCC2)cc1)Cc1ccc(Cl)c(Cl)c1`, the inhibition was -0.13%.

On to `Cc1cccc(N=Nc2c(C)[nH]n(-c3ccccc3)c2=O)c1`, for which the inhibition was 7.54%. For `COc1ccc(N2CCN(C(=O)/C(C#N)=C/c3ccccc3)CC2)cc1`, the inhibition is 8.69% (active). Turning to `COCCN(C(=O)c1ccco1)c1nnc(-c2ccc(OC)cc2)s1`, the inhibition is 4.86%.
